35 compounds from PubChem BioAssay can be followed below.

Test system in one assay: not listed separately
As to the kind of experiment: compounds binding Alexa647 anti-His antibody – biochemical, small-molecule microarray, 635 nm fluorescence, artefact control for SMM control protein annotation, primary screen (AID 1128).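 Also: score merges feature fluorescence with signal-to-noise for each printed compound spot.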 The settings on record: higher = more signal.
As for `Cc1cc2c(c(=O)o1)[C@H](O)[C@H]1O[C@H]1C2=O`, the composite z-score is -0.633.

Regarding `COc1ccc(COC(=O)NN=C2C[C@@H](O)[C@@H](O)[C@@H]3[C@@H]4C(=O)N(c5ccc(F)cc5F)C(=O)[C@@H]4CC[C@@H]23)cc1`, the composite z-score is 0.257.

In turn, `CO[C@@H]1COC(=O)CCC[C@@H](C)[C@H](OC)COC(=O)CCC[C@H]1C` came in with a composite z-score of 0.463.

In turn, `O=C1C[C@@H](O)[C@@H](O)[C@@H]2[C@@H]3C(=O)N(Cc4ccc5c(c4)OCO5)C(=O)[C@@H]3CC[C@@H]12` displayed a composite z-score of -0.0619.

In turn, `CC=CC1=C(CO)[C@H](O)[C@H]2O[C@H]2[C@H]1O` yielded a composite z-score of 0.189.

For the compound `CC(C)[C@H](NC(=O)OC(C)(C)C)[C@@H](O)CC(=O)OC(C)(C)C`, the composite z-score is -0.105.

On to `CO[C@H]1COC(=O)[C@@H]2CCCN2C(=O)CC=C[C@@H](C)[C@H](OC)COC(=O)CC=C[C@@H]1C`, for which the composite z-score was -0.287.

In turn, `COC(=O)[C@H](C)NC(=O)CCC1CC(OC(=O)NCCc2ccc(F)cc2)CC2(CCCC(COC(=O)NCCc3ccc(Cl)cc3)O2)O1` (some centres undefined) had a composite z-score of 0.225.

Regarding `CC(C)=CCCC(C)=CCON=C1[C@H]2CCn3c(=O)n(C)c(=O)n3[C@H]2[C@H](O)[C@@H]2O[C@H]12`, the composite z-score is 0.957.

`O=C(NN=C1C[C@@H](O)[C@@H](O)[C@@H]2[C@@H]3C(=O)N(c4cccc(Oc5ccccc5)c4)C(=O)[C@@H]3CC[C@@H]12)OCc1ccccc1` had a composite z-score of -0.0621.

`CC(=O)OC[C@H]1O[C@H](C#CCCCc2ccccc2)C=C[C@@H]1OC(C)=O`: the composite z-score turned out to be 0.451.

As to `CC(CCN1CCc2nc(-c3ccccc3)c(-c3ccccc3)cc2C1)=NO[C@H](C)c1cn([C@@H]2COC[C@H]2O)nn1`, the composite z-score came out at 0.124.

`O[C@@H](Cc1ccccc1)[C@H]1C2C=CCCC(c3ccccc3)=C2CN1Cc1cccc(Cl)c1` (some centres undefined) registered a composite z-score of 0.607.

`COc1ccc([Si](C)(C)[C@H]2[C@H](CCO)O[C@@]3(C(=O)N(Cc4cccc(NC(=O)[C@H](C)O)c4)c4ccccc43)[C@@H]2C)cc1`: the composite z-score was 1.75.

`O=C1NC(=O)C2C1C=CC(C(O)Cc1ccccc1)N2Nc1ccccn1` (centres undefined) had a composite z-score of 0.596.

For `CC(CCC(=O)OC[C@H]1O[C@H](C#Cc2ccccc2)C=C[C@@H]1Oc1ccc(C)cc1)=NOC[C@@H](O)COCc1ccco1`, the composite z-score is -1.01.

`CC1CC/C=C\[C@H]2OC34C=CCN(Cn5nnc6ccccc65)C(=O)[C@H]3N(CCO)C(=O)[C@@H]4C2C(=O)O1` (some centres undefined) displayed a composite z-score of 0.885.

`CCOC(=O)CCN1C(=O)[C@H]2[C@H]3[C@H](O)[C@H](O)CC(=NNC(=O)OCc4ccc(OC)cc4)[C@@H]3CC[C@H]2C1=O`: the composite z-score was -0.0498.

The compound `CCN1C(=O)[C@H]2[C@H]3[C@H](O)[C@H](O)CC(=NOC(C)CN4CCCCc5nc(C)c(C)cc54)[C@@H]3CC[C@H]2C1=O` (some centres undefined) registered a composite z-score of 2.1.

Regarding `C#CCCCON=C1C[C@@H](O)[C@@H](O)[C@@H]2[C@@H]3C(=O)N(CCC(=O)OCC)C(=O)[C@@H]3CC[C@@H]12`, the composite z-score was -0.264.

Turning to `CCN1C(=O)[C@H]2[C@H]3[C@H](O)[C@H](O)CC(=NO[C@@H]4O[C@H](CO)[C@@H](O)[C@H](O)[C@H]4O)[C@@H]3CC[C@H]2C1=O`, the composite z-score was -0.0636.

Regarding `COCC1=C2[C@@H](CCc3ccccc3)OB(O)C[C@@H]2n2c(=O)n(-c3ccccc3)c(=O)n2C1`, the composite z-score is 0.241.

Compound `CN1C(=O)C2C=CC(C(O)c3ccc(Br)cc3)N(N(c3ccccc3)c3ccccc3)C2C1=O` (centres undefined) came in with a composite z-score of 0.373.

In turn, `CC(CCN1CCCCc2nc(C)c(C)cc21)=NOC(C)CN1CCCCc2nc(C)c(C)cc21` (centres undefined) returned a composite z-score of 2.37.

Another assay relates to Human papillomavirus type 1a E7 protein (residues 1-88). As to the kind of experiment: HPV1a E7 small-molecule binders, primary screen, biochemical, small-molecule microarray, residues 1-88, 635 nm (AID 1129). The conditions noted are these: small-molecule microarray binding, fluorescence 635 nm; higher = more signal.
In the case of `CO[C@@H]1COC(=O)[C@@H]2CCCN2C(=O)[C@@H](C)COC(=O)[C@H](COCc2ccccc2)NC(=O)CC=C[C@H]1C`, the composite z-score came to 0.692.

Compound `C#CCCCON=C1C[C@@H](O)[C@@H](O)[C@@H]2[C@@H]3C(=O)N([C@@H](C)c4ccccc4)C(=O)[C@@H]3CC[C@H]12` gave a composite z-score of 0.621.

For `COCCCNC(=O)[C@@]1(C)c2ccccc2C(=O)N(Cc2ccc(OC(F)(F)F)cc2)[C@H]1c1ccc(CO)cc1`, the composite z-score is -1.52.

For the compound `C=COC[C@H]1CN2[C@@H](CC[C@@H](C)[C@@H]2c2ccc(Br)cc2)C(=O)O1`, the composite z-score came to 0.394.

For the compound `CC(CCN1CCCCc2nc(C)c(C)cc21)=NOC(C)CN1CCCc2nc(C)c(C)cc21` (centres undefined), the composite z-score is 1.12.

`CC(C)=NOCc1ccc(-c2cc(-c3ccccc3)no2)cc1` displayed a composite z-score of 0.272.

Compound `CCc1cc2c(nc1CC)CCN(CCC(C)=NOC[C@@H](O)[C@H]1O[C@@H]3OC(C)(C)O[C@@H]3[C@H]1O)C2` yielded a composite z-score of -0.0321.

Take `COc1cccc([C@H]2Oc3ccc(OC)cc3C(=NO[C@H](C)c3cn([C@@H]4COC[C@H]4O)nn3)[C@@H]2O)c1`: the composite z-score is -0.949.

`O=C(NN=C1C[C@@H](O)[C@@H](O)[C@@H]2[C@@H]3C(=O)N(c4ccc(F)cc4F)C(=O)[C@@H]3CC[C@@H]12)OCc1ccccc1` had a composite z-score of 0.117.

In turn, `CCOC(=O)[C@H](Cc1ccccc1)NC(=O)CCC1CC(OC(=O)NCc2ccc3c(c2)OCO3)CC2(CCCC(COC(=O)NCc3cccc(C(F)(F)F)c3)O2)O1` (some centres undefined) yielded a composite z-score of 0.355.

On to `C[C@@H](c1ccccc1)N1C(=O)[C@H]2[C@H]3[C@H](O)C=CC(=O)[C@@H]3CC[C@H]2C1=O`, for which the composite z-score stood at 0.492.

`Cc1cc2c(c(=O)o1)[C@H](O)[C@H]1O[C@H]1C2=O` yielded a composite z-score of -1.07.

In the case of `COc1ccc(COC(=O)NN=C2C[C@@H](O)[C@@H](O)[C@@H]3[C@@H]4C(=O)N(c5ccc(F)cc5F)C(=O)[C@@H]4CC[C@@H]23)cc1`, the composite z-score was -0.769.

Regarding `CO[C@@H]1COC(=O)CCC[C@@H](C)[C@H](OC)COC(=O)CCC[C@H]1C`, the composite z-score was found to be 0.077.

As for `O=C1C[C@@H](O)[C@@H](O)[C@@H]2[C@@H]3C(=O)N(Cc4ccc5c(c4)OCO5)C(=O)[C@@H]3CC[C@@H]12`, the composite z-score turned out to be 0.459.

`CC=CC1=C(CO)[C@H](O)[C@H]2O[C@H]2[C@H]1O` yielded a composite z-score of 0.277.

For the compound `CC(C)[C@H](NC(=O)OC(C)(C)C)[C@@H](O)CC(=O)OC(C)(C)C`, the composite z-score was -1.47.

Compound `CO[C@H]1COC(=O)[C@@H]2CCCN2C(=O)CC=C[C@@H](C)[C@H](OC)COC(=O)CC=C[C@@H]1C` had a composite z-score of -0.52.

`COC(=O)[C@H](C)NC(=O)CCC1CC(OC(=O)NCCc2ccc(F)cc2)CC2(CCCC(COC(=O)NCCc3ccc(Cl)cc3)O2)O1` (some centres undefined) had a composite z-score of 0.966.

`CC(C)=CCCC(C)=CCON=C1[C@H]2CCn3c(=O)n(C)c(=O)n3[C@H]2[C@H](O)[C@@H]2O[C@H]12` gave a composite z-score of 0.968.

As to `O=C(NN=C1C[C@@H](O)[C@@H](O)[C@@H]2[C@@H]3C(=O)N(c4cccc(Oc5ccccc5)c4)C(=O)[C@@H]3CC[C@@H]12)OCc1ccccc1`, the composite z-score stood at 0.0508.

Turning to `CC(=O)OC[C@H]1O[C@H](C#CCCCc2ccccc2)C=C[C@@H]1OC(C)=O`, the composite z-score is 0.242.

Compound `CC(CCN1CCc2nc(-c3ccccc3)c(-c3ccccc3)cc2C1)=NO[C@H](C)c1cn([C@@H]2COC[C@H]2O)nn1` had a composite z-score of 0.915.

Compound `O[C@@H](Cc1ccccc1)[C@H]1C2C=CCCC(c3ccccc3)=C2CN1Cc1cccc(Cl)c1` (some centres undefined) had a composite z-score of 1.14.

The compound `COc1ccc([Si](C)(C)[C@H]2[C@H](CCO)O[C@@]3(C(=O)N(Cc4cccc(NC(=O)[C@H](C)O)c4)c4ccccc43)[C@@H]2C)cc1` returned a composite z-score of 1.15.

Compound `O=C1NC(=O)C2C1C=CC(C(O)Cc1ccccc1)N2Nc1ccccn1` (centres undefined) gave a composite z-score of 0.45.

For `CC(CCC(=O)OC[C@H]1O[C@H](C#Cc2ccccc2)C=C[C@@H]1Oc1ccc(C)cc1)=NOC[C@@H](O)COCc1ccco1`, the composite z-score was -0.569.

With `CC1CC/C=C\[C@H]2OC34C=CCN(Cn5nnc6ccccc65)C(=O)[C@H]3N(CCO)C(=O)[C@@H]4C2C(=O)O1` (some centres undefined), the composite z-score was 1.16.

With `CCOC(=O)CCN1C(=O)[C@H]2[C@H]3[C@H](O)[C@H](O)CC(=NNC(=O)OCc4ccc(OC)cc4)[C@@H]3CC[C@H]2C1=O`, the composite z-score was 0.842.

`CCN1C(=O)[C@H]2[C@H]3[C@H](O)[C@H](O)CC(=NOC(C)CN4CCCCc5nc(C)c(C)cc54)[C@@H]3CC[C@H]2C1=O` (some centres undefined) displayed a composite z-score of 0.0084.

Take `C#CCCCON=C1C[C@@H](O)[C@@H](O)[C@@H]2[C@@H]3C(=O)N(CCC(=O)OCC)C(=O)[C@@H]3CC[C@@H]12`: the composite z-score is -0.0592.

The compound `CCN1C(=O)[C@H]2[C@H]3[C@H](O)[C@H](O)CC(=NO[C@@H]4O[C@H](CO)[C@@H](O)[C@H](O)[C@H]4O)[C@@H]3CC[C@H]2C1=O` displayed a composite z-score of -1.45.

Take `COCC1=C2[C@@H](CCc3ccccc3)OB(O)C[C@@H]2n2c(=O)n(-c3ccccc3)c(=O)n2C1`: the composite z-score was -0.028.

On to `CN1C(=O)C2C=CC(C(O)c3ccc(Br)cc3)N(N(c3ccccc3)c3ccccc3)C2C1=O` (centres undefined), for which the composite z-score came to 0.77.

`CC(CCN1CCCCc2nc(C)c(C)cc21)=NOC(C)CN1CCCCc2nc(C)c(C)cc21` (centres undefined) showed a composite z-score of 1.2.
